According to PubChem BioAssay (EPA / NIEHS):
Inconclusive results are not listed. Calls of active or inactive are those of the source. The calls were made as follows, unless noted: active = hit-call score of the fitted dose curve at least 0.9, where 1 is the maximum; inactive = score below 0.9.

Experiments:
[1] = test system: SRY-box transcription factor 2 (SOX2) Protein Expression, Deisenroth Lab, SOX2 (gene 6657); assay: CCTE_Deisenroth_DEVTOX-GLR_Pluri_SOX2: CCTE's DevTox GLR-Pluri Assay Evaluation of SRY-box transcription factor 2 (SOX2) Protein Expression, Deisenroth Lab (AID 2284428)
In short: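 Human pluripotent RUES2-GLR cells were seeded 24 h, then differentiated 48 h in defined media with two chemical doses at 24-h intervals (10-point, 1 nM–200 uM). Nuclear-stained cells were imaged; SOX2+ cells/cell count gave percent change versus 0.2% DMSO control.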

[2] = test system: Brachyury (BRA) Protein Expression, Deisenroth Lab, TBXT (gene 6862); assay: CCTE_Deisenroth_DEVTOX-GLR_Pluri_BRA: CCTE's DevTox GLR-Pluri Assay Evaluation of Brachyury (BRA) Protein Expression, Deisenroth Lab (AID 2284429; active = hit-call score of the fitted dose curve at least 0.9, where 1 is the maximum)
Method: CCTE_Deisenroth_DEVTOX-GLR_Pluri assay is a cell-based, multiplex-readout assay that uses RUES2-GLR, a human pluripotent cell line, with measurements taken at 48 hours after chemical dosing in a 384-well microplateCCTE_Deisenroth_DEVTOX-GLR_Pluri_BRA is 1 of 4 assay components calculated from the CCTE_Deisenroth_DEVTOX-GLR_Pluri assay and it measures an the percentage of cells in an mesoderm state. Using a type of inducible fluorescent protein reporter, gain-of-signal activity can be used to understand changes in gene expression with fluorescent microscopy. The percentage of BRA+ cells are determined by calculating the number of BRA+ cells divided by the cell count. To generalize the intended target to other relatable targets, this assay component is annotated to the transcription factor intended target family, where the subfamily is T-box protein.Data from the assay component CCTE_Deisenroth_DEVTOX-GLR_Pluri_BRA was analyzed as 1 assay endpoint. The endpoint is the percent BRA+ cell population minus the 0.2% DMSO control in the CCTE_Deisenroth_DEVTOX-GLR_Pluri assay. Furthermore, this assay endpoint can be referred to as a secondary readout, because this assay has produced multiple assay endpoints where this one serves as a measure of mesoderm differentiation.
(§1) All assay protocols are aligned to the DevTox GLR-Endo assay workflow. […]

[3] = CCTE_Deisenroth_DEVTOX-GLR_Pluri_CellCount: Viability Assessment in CCTE's DevTox GLR-Pluri Assay Evaluation of Total Cell Counts, Deisenroth Lab (AID 2284430)
Method: CCTE_Deisenroth_DEVTOX-GLR_Pluri assay is a cell-based, multiplex-readout assay that uses RUES2-GLR, a human pluripotent cell line, with measurements taken at 48 hours after chemical dosing in a 384-well microplateCCTE_Deisenroth_DEVTOX-GLR_Pluri_CellCount is 1 of 4 assay components calculated from the CCTE_Deisenroth_DEVTOX-GLR_Pluri assay and it measures cell count. Using fluorescent nuclei staining, gain-of-signal activity can be used to understand changes in cell viability with fluorescent microscopy. It is designed to make measurements of nuclei counts as a surrogate for cell number, as detected with optical fluorescence microscopy by Perkin Elmer Harmony nuclei detection algorithm. To generalize the intended target to other relatable targets, this assay component is annotated to the cell cycle intended target family, where the subfamily is cytotoxicity.Data from the assay component CCTE_Deisenroth_DEVTOX-GLR_Pluri_CellCount was analyzed as 1 assay endpoint. The endpoint the percent change in the cell count relative to the 0.2% DMSO control in the CCTE_Deisenroth_DEVTOX-GLR_Pluri assay. Furthermore, this assay endpoint can be referred to as a primary readout, because this assay has produced multiple assay endpoints where this one serves as a measure of cytotoxicity.
as §1

Measured: outcome

O=P1(N(CCCl)CCCl)NCCCO1 (stereo not drawn)
inactive: [1] | [2] | [3]
